Measured values as given in PubChem BioAssay AID778 (Sanford-Burnham Center for Chemical Genomics, 2007).
About 20,000 (21%) of roughly 96,000 compounds were called active. The list is a sample of the results. Values without a mark were called inactive.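 Rule for the calls: active = CYP2C19 inhibition above a set limit at 5 µM in the primary screen (cut at about 50% in these data); inactive = the rest.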

Target: Cytochrome P450 2C19 (Homo sapiens) (UniProt P33261)
Assay: blockers of cytochrome P450 2C19 activity – biochemical, luminescence, ADME assay, primary screen (AID 778);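 note: plate controls were negative control wells for no effect and 2.5 mM tranylcypromine positive control for full effect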
Conditions: CYP2C19 Supersomes, luciferin-H EGE luminescence, 30 min; at 5 µM; stronger effect = higher value

Sequence of Cytochrome P450 2C19 (Homo sapiens) (P33261 whole entry, looked up): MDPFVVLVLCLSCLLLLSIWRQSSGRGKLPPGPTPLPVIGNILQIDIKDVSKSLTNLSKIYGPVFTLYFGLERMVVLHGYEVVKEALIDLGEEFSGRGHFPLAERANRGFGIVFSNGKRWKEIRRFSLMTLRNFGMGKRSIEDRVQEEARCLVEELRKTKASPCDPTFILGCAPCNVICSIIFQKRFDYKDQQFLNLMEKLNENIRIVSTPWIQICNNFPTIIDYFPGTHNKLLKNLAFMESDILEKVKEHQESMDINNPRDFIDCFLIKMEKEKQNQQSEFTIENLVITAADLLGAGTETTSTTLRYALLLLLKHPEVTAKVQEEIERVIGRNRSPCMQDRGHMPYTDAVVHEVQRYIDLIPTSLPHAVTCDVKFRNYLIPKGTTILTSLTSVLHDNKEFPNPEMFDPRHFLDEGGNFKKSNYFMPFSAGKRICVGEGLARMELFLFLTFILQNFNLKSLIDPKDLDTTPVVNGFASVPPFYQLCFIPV

Structure (SMILES) | inhibition
ONC(=Nc1ccc(Cl)cc1)c1ccccc1Cl | 84.3% (active)
CCNc1nc(NCC)nc(N(C)n2cnnc2)n1 | -6%
Cc1cccn2c(=O)c3cc(C#N)c(=O)n(CCCN4CCOCC4)c3nc12 | 61.4% (active)
CCC(CC)C(=O)Nc1cc(C(=O)OC)cc(C(=O)OC)c1 | 1.1%
CCCn1nnc2sc3c(c2c1=O)CCC(C)C3 (configuration not stated) | 28.3%
Cc1cccc(OCc2nnc(SCc3nc4cc(C(F)(F)F)ccc4c(=O)[nH]3)o2)c1 | 54% (active)
Cc1cc2cc3c(cc2nc1SCC(=O)Nc1c(C)cccc1C)CCC3 | 15.7%
CCOc1ccc(S(=O)(=O)NCCSc2ccccc2)cc1 | 98.7% (active)
CCN(CC)CCN1C(=O)C(=O)/C(=C(/O)c2ccccc2)C1c1ccccc1F (configuration not stated) | -0.3%
CS(=O)(=O)N(CC(=O)NCc1ccco1)c1ccc2c(c1)OCO2 | 59.5% (active)
Cc1ccc(-n2nc3ccc(NC(=O)/C=C/c4ccco4)cc3n2)cc1C | -6.9%
O=[n+]1c2c(n([O-])c3cc(Br)ccc31)CCC2 | 21%
COc1ccc(-n2c(SC)nc(O)cc2=O)cc1 | 5.6%
COC(=O)Nc1ccc(S(=O)(=O)N2CCN(CCN3C(=O)C4C5C=CC(C5)C4C3=O)CC2)cc1 (configuration not stated) | 5.6%
Cc1c(NC(=O)/C=C/C(=O)O)cccc1[N+](=O)[O-] | 26.2%
C=CCn1c(SCc2c(C)noc2C)nc2sc3c(c2c1=O)CCC(C)C3 (configuration not stated) | 29%
Cc1ccc2c(c1)N(CC(=O)N1CCCc3ccccc31)C(=O)C(C)O2 (configuration not stated) | 34.4%
O=C(NCCCN1CCOCC1)c1cc2c(s1)CCC2 | 52.8% (active)
CCn1c2ccccc2c2cc(NC(=O)C/C(C)=N/NC(=O)c3ccccc3N)ccc21 | 54.7% (active)
CCc1nc(N2CCN(c3nc(C)cc(C)n3)CC2)c2oc3ccccc3c2n1 | 8.3%
COc1ccc(/C(O)=C2\C(=O)C(=O)N(Cc3ccco3)C2c2ccc(OC)cc2OC)cc1 (configuration not stated) | 3.4%
Cc1ccc(NC(=O)N2CCC(O)(c3cccnc3)CC2)cc1 | 2.2%
Cc1c(C(=O)OCC(=O)N(CCC#N)c2ccccc2)oc2c1ccc1ccccc12 | 18.2%
COc1ccc(-n2nc3c(c2NC(=O)Cc2cccc(C)c2)CS(=O)C3)cc1 (configuration not stated) | 76.9% (active)
COc1cc2[nH]c(=S)n(Cc3ccc(C)o3)c(=O)c2cc1OC | -7.9%

Structure (SMILES) | inhibition
CC(=O)Nc1ccc(S(=O)(=O)N2CCCC2C(=O)O)cc1 (configuration not stated) | -6.9%
CC(=O)Nc1ccc(NC(=O)CN2CCCC(C)C2)c(Cl)c1 (configuration not stated) | 19.8%
CC(C)C(C(=O)NC1CCCCC1)N(CC1CCCO1)C(=O)CNS(=O)(=O)c1ccc(F)cc1 (configuration not stated) | -10.8%
CC(=O)c1cc(NC(=O)c2ccccc2)c(=O)oc1/C=C/N(C)C | 0.3%
CC(C)(C)NC(=O)NC(=O)COC(=O)CCC1CCCCC1 | -4.7%
CCCCn1c(=S)[nH]c2ncccc2c1=O | 10.8%
Nc1cc(=O)nc(SCc2ccccc2)n1Cc1ccco1 | 32.6%
O=c1c2ccccc2oc2nc3n(c(=O)c12)CCCS3 | 0.7%
Cc1cc(C)nc(NC2=NCC(=O)N2c2ccc(Cl)cc2)n1 | 4.3%
COC(=O)c1ccc(NCC(=O)c2ccccc2)cc1 | 64.3% (active)
Cc1ccc(S(=O)(=O)Nc2nc(C)cc(-n3nc(C)cc3C)n2)cc1 | 22%
CS(=O)(=O)N(CC(O)Cn1c2ccccc2c2ccccc21)c1cccc2ccccc12 (configuration not stated) | 77% (active)
CC(C)c1ccc(/C=C/C(=O)NNC(=O)c2cccnc2)cc1 | 1.1%
O=C(Nc1ccccc1C(=O)N1CCOCC1)C1CCC(=O)N1C1CCCC1 (configuration not stated) | -12.6%
O=C(OCCO)c1cc(Cl)c(C(=O)OCCO)cc1Cl | 15.6%
Cc1cc(C)c2c(-n3cccc3)c(NC(=O)OCc3ccccc3)sc2n1 | 4.8%
CCC(=O)Oc1cccc(C(=O)Nc2ccc(-c3nnc(-c4ccco4)o3)cc2)c1 | 48.6%
CC1COC2C(O1)N(S(C)(=O)=O)CCN2S(C)(=O)=O (configuration not stated) | -4.9%
CC(CCc1ccccc1)NC(=O)c1ccc(Br)o1 (configuration not stated) | 57.2% (active)
Nc1ccc(-c2nnc(-c3ccc(-c4ccccc4)cc3)o2)cc1 | 25.3%
CCOC(=O)CC1C(=O)NCCN1C(=O)COc1ccc(Br)cc1C (configuration not stated) | 15.5%
COCc1nc2ccccc2n1Cc1ccccc1Br | 55.6% (active)
CC1(C)CC(=O)C(C=NCCC2=CCCCC2)=C(O)C1 | 9.5%
Cc1cc(C)cc(N(C(C)C(=O)Nc2c(C)n(C)n(-c3ccccc3)c2=O)S(C)(=O)=O)c1 (configuration not stated) | 62% (active)
COc1ccc(C(=O)Nc2ccc(F)cc2F)cc1 | 12.1%

Structure (SMILES) | inhibition
COc1ccc(NC(=O)c2c(SC)nsc2SC)cc1 | 7.1%
O=C(c1cc(-c2ccccc2O)on1)N1CCCC1 | 17.3%
Cc1cc(N(C)C)cc(C)[n+]1[O-] | -6.3%
COc1cc(OC)c(C(=O)Nc2ccc(N(C)C)cc2)cc1OC | -11%
COC(=O)C1=C(C)NC2=C(C(=O)c3ccccc32)C1c1ccc(-c2ccc(C(=O)O)cc2)o1 (configuration not stated) | 44.5%
Cc1ccc(S(=O)(=O)Cn2nnnc2CN2CCN(Cc3ccc4c(c3)OCO4)CC2)cc1 | 24.5%
Cn1nc(-c2ccc(Cl)cc2)c2cc(C(=O)NCc3ccco3)sc21 | 24.9%
CC(C)NC(=O)C(=O)NCCN1CCN(S(=O)(=O)c2ccc(Cl)cc2)CC1 | 7.4%
COc1ccc(-n2cnc3cc(NCc4ccco4)ccc32)cc1 | 42.6%
COc1ccc(OC)c(C(=O)c2coc3ccc(OC)cc23)c1 | 89.7% (active)
COc1ccccc1NC(=S)NC(=O)C(C)C | 16.5%
Cc1cc(C(=O)OCC(=O)c2c(N)n(C)c(=O)n(C)c2=O)c(C)o1 | 7.9%
COc1ccc(S(=O)(=O)N2CCOCC2)cc1C(=O)Nc1nc2ccccc2s1 | 0.4%
CCC(C)n1c(-c2cc(OC)c(OC)c(OC)c2)nc2nc3ccccc3nc21 (configuration not stated) | 92.6% (active)
O=C(O)CSc1nccn1-c1cccc(Cl)c1 | 43.9%
CCc1ccc(C(=O)CSc2nnc(C)c(=O)[nH]2)cc1 | 19.3%
O=C(Cn1nnc(-c2ccccc2)n1)NCc1ccccc1 | 45.4%
CCN(CC)C(=O)CSc1nnc(-c2cnccn2)n1-c1ccc(C)cc1 | -1.8%
COc1ccc(N2CCN(C(=O)CSc3nc4cc(OC)c(OC)cc4cc3C#N)CC2)cc1 | 37.5%
COc1cccc(OCCOc2cccc(/C=N/n3cnnc3)c2)c1 | 54.7% (active)
Cc1ccc(N(NC(=O)C(C)(C)O)C(=O)c2ccccc2)cc1C | 14.9%
C=CCN(N=Nc1cccc([N+](=O)[O-])c1)c1cccc([N+](=O)[O-])c1 | 19.3%
COc1ccc(-c2[nH]nc(-c3ccccc3)c2-c2nc3ccccc3[nH]2)cc1 | 11.3%
O=C(Nc1nccs1)C1CCCN1S(=O)(=O)c1cccc2cccnc12 (configuration not stated) | 54.2% (active)
O=C(c1ccc(O)cc1)c1ccc(C(=O)O)c(C(=O)O)c1 | -0.1%

Structure (SMILES) | inhibition
COc1ccc(C(=O)Nc2nc(-c3ccc(S(=O)(=O)N4CCOCC4)cc3)cs2)cc1 | 14.6%
O=C(NCc1ccc2c(c1)OCO2)c1ccc2c(c1)C(=O)N(CC1CCCO1)C2=O (configuration not stated) | -1.9%
C=CCNC(=S)NNc1ncnc2sc3c(c12)CC(C)(C)OC3 | 17.9%
COc1ccc(Br)cc1CN1CCN(C(=O)c2cccc(OC)c2OC)CC1 | 74% (active)
CC(C)C(=O)Nc1ccc2c(c1)oc1ccccc12 | 13.2%
O=C(NCCN1CCOCC1)c1c(F)c(F)c(F)c(F)c1F | -10.6%
CCCCC(=O)Nc1cc(C)c2c(=O)oc3ccccc3c2n1 | 16.3%
Cc1c(C(=O)N2CCOCC2)[nH]c2ccc(OCc3ccccc3)cc12 | 43.3%
Cc1ccc(OCC(=O)Nc2ccc(-c3nc4ncccc4o3)cc2)cc1 | 3.2%
COc1ccccc1Cc1nc(-c2ccc(C)cc2)no1 | 35.6%
CCCNC(=O)C1CC(=O)N(c2ccc(OCC(=O)Nc3cccc(C)c3C)cc2)C1 (configuration not stated) | -17.2%
O=c1[nH]nc(CSCc2ccccc2Cl)[nH]1 | 1.4%
C=CCNC(=O)CSc1nc2sc(C)c(C)c2c(=O)[nH]1 | 14.3%
Cc1cc(/C=C2/SC(=O)N(CC(=O)OC(C)C)C2=O)c(C)n1C | 1.6%
Cc1ccc(C(=O)NCC(=O)O)cc1S(=O)(=O)N1CCCCC1 | -12.8%
COc1cc(CNCc2cccs2)cc(Br)c1OC | 68.5% (active)
Cn1c(Cc2cccc3ccccc23)nnc1SCC(=O)N1CCN(c2cccc(Cl)c2)CC1 | 12%
CCOc1cccc(=O)c2c(C)n(CC3CCCO3)c(C)c12 (configuration not stated) | 92.1% (active)
CN1/C(=C\C=C2\N=C(c3ccc(F)cc3)OC2=O)C(C)(C)c2ccccc21 | 45.9%
CCn1c(Cc2ccccc2)nnc1SCC(=O)Nc1ccccc1 | 74% (active)
CC(C)(C)c1cc(C(=O)NCc2cccnc2)ccn1 | 46.9%
CCOC(=O)C1=C(C)NC2=C(C(=O)CC(C)(C)C2)C1c1ccsc1 (configuration not stated) | 50.4% (active)
